Measured values from the supplement of paper PMC10849652.
Of roughly 7,900 targets only a part is listed; those with a hit were picked by preference. About 0.6% of all pairs of compound and target were hits. Values without a mark were called inactive.

Compound: CN1CCN(c2nc(C3=C(c4c[nH]c5ccccc45)C(=O)NC3=O)c3ccccc3n2)CC1 [sotrastaurin]
Assay: log2 fold change, soluble protein after heating vs DMSO (PISA); higher = thermal stabilisation; K562 cells, 10 uM, 30 min; active = over 0.2 and 3.5 SD of the protein, either way, in both replicates (recomputed)
Procedure, shortened: (§1)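 K562 cells at 2×10^6 cells/mL were treated with 10 μM compound for 30 min. Aliquots were heated for 3 min across 48°C-58°C, pooled, and extracted in PBS with 0.5% NP-40 at 4°C; soluble protein was the supernatant after 21,000xg for 90 min. Soluble protein was quantified by TMTpro 16plex LC-MS/MS with channel sums equalised, and reported as log2 fold change in thermal stability against DMSO controls, with values from duplicates.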

Sequence of UniProt Q9NVC6 (Q9NVC6 whole entry, looked up): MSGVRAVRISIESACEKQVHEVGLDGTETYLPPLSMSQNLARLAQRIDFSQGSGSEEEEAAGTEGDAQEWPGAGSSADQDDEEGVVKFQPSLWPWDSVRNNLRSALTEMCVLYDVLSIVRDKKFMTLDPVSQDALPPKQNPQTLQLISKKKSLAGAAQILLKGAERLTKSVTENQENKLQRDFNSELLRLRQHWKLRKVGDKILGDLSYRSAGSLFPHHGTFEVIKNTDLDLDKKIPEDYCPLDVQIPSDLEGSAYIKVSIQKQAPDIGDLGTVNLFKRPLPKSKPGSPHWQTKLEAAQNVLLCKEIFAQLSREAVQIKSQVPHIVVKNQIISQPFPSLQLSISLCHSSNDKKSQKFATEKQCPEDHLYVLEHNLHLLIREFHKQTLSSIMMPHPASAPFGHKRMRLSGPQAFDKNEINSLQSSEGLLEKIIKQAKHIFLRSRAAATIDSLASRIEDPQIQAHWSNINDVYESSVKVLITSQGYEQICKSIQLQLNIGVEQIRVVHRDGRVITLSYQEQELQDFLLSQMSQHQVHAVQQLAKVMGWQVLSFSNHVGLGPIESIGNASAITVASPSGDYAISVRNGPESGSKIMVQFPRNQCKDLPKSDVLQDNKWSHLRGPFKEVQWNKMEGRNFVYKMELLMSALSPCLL
Sequence of UniProt Q14680 (Q14680 whole entry, looked up): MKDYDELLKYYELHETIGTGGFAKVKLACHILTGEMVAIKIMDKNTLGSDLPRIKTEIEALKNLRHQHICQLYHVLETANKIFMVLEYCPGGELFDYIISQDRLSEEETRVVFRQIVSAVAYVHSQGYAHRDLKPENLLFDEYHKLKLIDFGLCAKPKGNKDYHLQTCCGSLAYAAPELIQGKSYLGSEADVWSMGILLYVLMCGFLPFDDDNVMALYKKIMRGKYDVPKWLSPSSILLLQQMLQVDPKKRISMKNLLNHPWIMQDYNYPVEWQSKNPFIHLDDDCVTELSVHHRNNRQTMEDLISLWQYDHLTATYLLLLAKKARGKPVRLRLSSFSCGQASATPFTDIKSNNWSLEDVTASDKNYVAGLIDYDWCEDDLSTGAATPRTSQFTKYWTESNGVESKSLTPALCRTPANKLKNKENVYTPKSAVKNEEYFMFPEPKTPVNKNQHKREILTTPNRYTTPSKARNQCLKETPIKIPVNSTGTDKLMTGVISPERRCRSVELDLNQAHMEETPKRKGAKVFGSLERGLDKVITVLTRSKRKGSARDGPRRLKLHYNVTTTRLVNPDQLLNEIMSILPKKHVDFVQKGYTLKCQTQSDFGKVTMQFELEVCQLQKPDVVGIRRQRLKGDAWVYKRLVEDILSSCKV
Sequence of UniProt Q96LU5 (Q96LU5 whole entry, looked up): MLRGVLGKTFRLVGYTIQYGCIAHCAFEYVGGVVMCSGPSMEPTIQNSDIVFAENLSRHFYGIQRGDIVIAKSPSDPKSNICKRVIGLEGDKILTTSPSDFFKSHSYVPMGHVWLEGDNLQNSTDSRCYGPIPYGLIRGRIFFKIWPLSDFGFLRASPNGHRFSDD
Sequence of UniProt Q15528 (Q15528 whole entry, looked up): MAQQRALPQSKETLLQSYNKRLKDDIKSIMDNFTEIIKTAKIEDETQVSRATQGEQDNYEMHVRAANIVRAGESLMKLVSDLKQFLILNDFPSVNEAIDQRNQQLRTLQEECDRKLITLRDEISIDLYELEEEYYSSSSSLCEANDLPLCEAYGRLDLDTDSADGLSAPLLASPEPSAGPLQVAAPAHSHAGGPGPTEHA
Sequence of UniProt O43934 (O43934 whole entry, looked up): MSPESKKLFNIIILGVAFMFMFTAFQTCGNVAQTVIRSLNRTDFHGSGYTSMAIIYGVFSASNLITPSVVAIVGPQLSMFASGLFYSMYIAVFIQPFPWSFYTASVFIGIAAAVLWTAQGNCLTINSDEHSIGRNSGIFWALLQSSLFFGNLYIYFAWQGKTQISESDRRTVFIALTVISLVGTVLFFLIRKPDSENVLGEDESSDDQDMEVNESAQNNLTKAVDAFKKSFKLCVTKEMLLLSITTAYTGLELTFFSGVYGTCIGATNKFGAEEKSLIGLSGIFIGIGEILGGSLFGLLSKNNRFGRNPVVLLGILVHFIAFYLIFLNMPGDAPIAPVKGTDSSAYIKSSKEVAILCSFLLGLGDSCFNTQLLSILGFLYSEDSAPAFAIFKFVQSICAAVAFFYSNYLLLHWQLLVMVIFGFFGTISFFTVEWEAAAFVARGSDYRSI
Sequence of UniProt Q92551 (Q92551 whole entry, looked up): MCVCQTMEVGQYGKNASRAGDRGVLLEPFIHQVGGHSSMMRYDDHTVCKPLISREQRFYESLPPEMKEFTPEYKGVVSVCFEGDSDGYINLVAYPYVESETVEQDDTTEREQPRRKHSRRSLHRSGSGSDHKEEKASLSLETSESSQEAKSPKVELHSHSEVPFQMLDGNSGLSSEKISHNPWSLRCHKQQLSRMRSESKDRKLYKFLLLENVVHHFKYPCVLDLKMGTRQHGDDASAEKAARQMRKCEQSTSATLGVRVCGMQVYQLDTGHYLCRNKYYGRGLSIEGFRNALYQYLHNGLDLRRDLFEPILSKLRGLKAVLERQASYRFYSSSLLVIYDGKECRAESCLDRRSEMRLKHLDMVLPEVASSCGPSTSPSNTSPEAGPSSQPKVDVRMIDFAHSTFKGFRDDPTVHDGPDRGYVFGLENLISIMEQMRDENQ
Sequence of UniProt O15066 (O15066 whole entry, looked up): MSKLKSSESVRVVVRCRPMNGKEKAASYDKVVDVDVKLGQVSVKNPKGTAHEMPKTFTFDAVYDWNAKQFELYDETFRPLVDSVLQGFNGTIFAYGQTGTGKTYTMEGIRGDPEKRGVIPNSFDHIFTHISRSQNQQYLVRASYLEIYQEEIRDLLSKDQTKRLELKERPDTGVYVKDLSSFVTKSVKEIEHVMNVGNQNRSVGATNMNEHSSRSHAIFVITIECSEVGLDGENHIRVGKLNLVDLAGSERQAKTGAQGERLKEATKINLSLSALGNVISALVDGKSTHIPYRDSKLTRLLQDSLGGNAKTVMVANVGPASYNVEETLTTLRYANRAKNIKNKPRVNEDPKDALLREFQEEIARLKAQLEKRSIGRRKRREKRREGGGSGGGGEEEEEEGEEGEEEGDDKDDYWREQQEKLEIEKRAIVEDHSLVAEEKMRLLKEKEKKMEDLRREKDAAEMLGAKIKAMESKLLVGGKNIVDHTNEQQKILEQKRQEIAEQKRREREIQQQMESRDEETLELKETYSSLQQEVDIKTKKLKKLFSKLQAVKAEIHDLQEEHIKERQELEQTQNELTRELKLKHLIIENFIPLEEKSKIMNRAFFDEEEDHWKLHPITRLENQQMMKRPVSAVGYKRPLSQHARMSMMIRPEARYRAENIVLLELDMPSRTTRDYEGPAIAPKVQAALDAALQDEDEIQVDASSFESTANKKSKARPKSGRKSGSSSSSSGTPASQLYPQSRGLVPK
Sequence of UniProt Q92604 (Q92604 whole entry, looked up): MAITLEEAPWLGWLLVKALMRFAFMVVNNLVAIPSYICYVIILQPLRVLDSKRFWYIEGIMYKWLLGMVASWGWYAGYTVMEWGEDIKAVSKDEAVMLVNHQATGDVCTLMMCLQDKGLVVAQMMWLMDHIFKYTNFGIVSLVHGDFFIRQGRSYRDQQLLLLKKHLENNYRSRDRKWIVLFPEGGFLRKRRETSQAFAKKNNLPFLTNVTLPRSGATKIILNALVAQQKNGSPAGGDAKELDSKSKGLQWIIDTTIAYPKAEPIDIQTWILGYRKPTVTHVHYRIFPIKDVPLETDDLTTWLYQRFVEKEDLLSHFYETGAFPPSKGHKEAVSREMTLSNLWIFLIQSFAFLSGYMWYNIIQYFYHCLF
Sequence of UniProt P51884 (P51884 whole entry, looked up): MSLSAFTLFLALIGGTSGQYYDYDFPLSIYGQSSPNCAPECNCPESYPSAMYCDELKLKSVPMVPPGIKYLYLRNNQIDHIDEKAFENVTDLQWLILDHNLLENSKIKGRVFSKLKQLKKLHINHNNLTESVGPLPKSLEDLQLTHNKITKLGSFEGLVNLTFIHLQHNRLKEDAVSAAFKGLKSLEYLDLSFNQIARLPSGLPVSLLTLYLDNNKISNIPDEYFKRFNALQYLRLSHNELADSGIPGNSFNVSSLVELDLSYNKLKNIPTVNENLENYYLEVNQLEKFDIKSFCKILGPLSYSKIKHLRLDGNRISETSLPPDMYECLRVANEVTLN
Sequence of UniProt Q6UWB1 (Q6UWB1 whole entry, looked up): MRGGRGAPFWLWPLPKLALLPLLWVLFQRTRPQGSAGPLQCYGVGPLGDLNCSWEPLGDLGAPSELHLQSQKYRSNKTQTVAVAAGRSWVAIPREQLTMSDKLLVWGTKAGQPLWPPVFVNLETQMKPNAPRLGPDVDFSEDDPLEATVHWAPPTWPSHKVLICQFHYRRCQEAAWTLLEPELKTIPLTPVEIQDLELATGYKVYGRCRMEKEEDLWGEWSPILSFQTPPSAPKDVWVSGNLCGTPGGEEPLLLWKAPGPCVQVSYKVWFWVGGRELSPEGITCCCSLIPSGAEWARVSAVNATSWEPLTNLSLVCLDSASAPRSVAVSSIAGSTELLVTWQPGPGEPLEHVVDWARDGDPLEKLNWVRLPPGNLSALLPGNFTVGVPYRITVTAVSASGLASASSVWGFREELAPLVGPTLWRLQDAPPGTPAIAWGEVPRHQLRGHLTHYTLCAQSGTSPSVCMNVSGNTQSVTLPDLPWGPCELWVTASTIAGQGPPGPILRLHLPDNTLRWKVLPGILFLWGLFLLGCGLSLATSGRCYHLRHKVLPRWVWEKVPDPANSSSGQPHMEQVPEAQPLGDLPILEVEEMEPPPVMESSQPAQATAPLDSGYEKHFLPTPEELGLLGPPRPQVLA
Sequence of UniProt Q9Y287 (Q9Y287 whole entry, looked up): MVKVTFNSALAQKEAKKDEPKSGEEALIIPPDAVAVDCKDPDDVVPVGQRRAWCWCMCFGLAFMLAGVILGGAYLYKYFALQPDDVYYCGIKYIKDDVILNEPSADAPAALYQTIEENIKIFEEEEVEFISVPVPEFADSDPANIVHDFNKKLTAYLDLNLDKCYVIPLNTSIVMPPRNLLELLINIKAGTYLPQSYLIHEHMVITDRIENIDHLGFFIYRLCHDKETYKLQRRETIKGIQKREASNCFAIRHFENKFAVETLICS

Target	log2 fold change
MAPK14 (UniProt Q16539)	0.001
MAP4K2 (UniProt Q12851)	-0.184
ITM2B (UniProt Q9Y287)	0.123
METAP1D (UniProt Q6UB28)	-0.042
IL27RA (UniProt Q6UWB1)	0.014
LPGAT1 (UniProt Q92604)	-0.001
MED12 isoform 2 (UniProt Q93074)	-0.09
KMT2C isoform 3 (UniProt Q8NEZ4)	-0.02
LUM (UniProt P51884)	0.29
LRBA, A0A494BZW2	0.065
IMMP1L (UniProt Q96LU5)	-0.005
KIF3B (UniProt O15066)	0.005
MED8 isoform 2 (UniProt Q96G25)	0.044
MED22 (UniProt Q15528)	-0.007
MARK2 (UniProt E9PC69)	-0.555
ILF3 (UniProt Q12906)	0.009
MCM10 (UniProt Q7L590)	-0.09
MELK (UniProt Q14680)	0.166
KCNK5 (UniProt O95279)	-0.047
MAN2B2 (UniProt Q9Y2E5)	-0.018
MFSD11 (UniProt O43934)	0.085
LENG8 (UniProt Q96PV6)	-0.043
LRFN1 (UniProt Q9P244)	-0.08
MASTL (UniProt Q96GX5)	-0.12
IP6K1 (UniProt Q92551)	-0.113
MARCHF3 (UniProt Q86UD3)	-0.055
MED25 isoform 3 (UniProt Q71SY5)	0.031
MED17 (UniProt Q9NVC6)	-0.145
MAP4 isoform 5 (UniProt P27816)	-0.16
ILRUN (UniProt Q9H6K1)	-0.029

Compound: CN1CC[C@H](c2c(O)cc(O)c3c(=O)cc(-c4ccccc4Cl)oc23)[C@H](O)C1 [alvocidib]
Assay: as above
Procedure, shortened: as §1

Target	log2 fold change
MAPK14 (UniProt Q16539)	0.014
MAP4K2 (UniProt Q12851)	-0.076
ITM2B (UniProt Q9Y287)	-0.053
METAP1D (UniProt Q6UB28)	-0.086
IL27RA (UniProt Q6UWB1)	-0.025
LPGAT1 (UniProt Q92604)	-0.011
KMT2C isoform 3 (UniProt Q8NEZ4)	-0.084
LUM (UniProt P51884)	0.047
LRBA, A0A494BZW2	0.015
IMMP1L (UniProt Q96LU5)	0.039
KIF3B (UniProt O15066)	-0.011
MED8 isoform 2 (UniProt Q96G25)	0.007
MFSD8 (UniProt Q8NHS3)	-0.044
MED22 (UniProt Q15528)	-0.055
MARK2 (UniProt E9PC69)	-0.007
ING5 (UniProt Q8WYH8)	0.034
MBLAC1 (UniProt A4D2B0)	0.002
MAGEA8 (UniProt P43361)	-0.022
KIZ (UniProt Q2M2Z5)	-0.076
MELK (UniProt Q14680)	0.011
KCNK5 (UniProt O95279)	-0.239
MFSD11 (UniProt O43934)	-0.029
LENG8 (UniProt Q96PV6)	-0.074
LRFN1 (UniProt Q9P244)	-0.44 (active)
MASTL (UniProt Q96GX5)	-0.061
IP6K1 (UniProt Q92551)	-0.074
MED25 isoform 3 (UniProt Q71SY5)	-0.102
KXD1 (UniProt Q9BQD3)	-0.105
MED17 (UniProt Q9NVC6)	-0.009
ILRUN (UniProt Q9H6K1)	-0.022

Compound: CN1CCc2c(c3ccccc3n2Cc2ccc(C(=O)NO)cc2)C1 [Tubastatin A]
Assay: as above
Procedure, shortened: as §1

Target	log2 fold change
MAPK14 (UniProt Q16539)	0.074
MAP4K2 (UniProt Q12851)	0.076
ITM2B (UniProt Q9Y287)	0.143
METAP1D (UniProt Q6UB28)	-0.181
IL27RA (UniProt Q6UWB1)	0.063
LPGAT1 (UniProt Q92604)	0.019
MED12 isoform 2 (UniProt Q93074)	0.32
KMT2C isoform 3 (UniProt Q8NEZ4)	-0.029
LUM (UniProt P51884)	-0.145
LRBA, A0A494BZW2	-0.42
IMMP1L (UniProt Q96LU5)	-0.024
KIF3B (UniProt O15066)	0.002
MFSD8 (UniProt Q8NHS3)	0.023
MED22 (UniProt Q15528)	0.332
MARK2 (UniProt E9PC69)	0.278
ING5 (UniProt Q8WYH8)	0.192
MCM10 (UniProt Q7L590)	-0.017
MAGEA8 (UniProt P43361)	0.101
MAP4K4 isoform 6 (UniProt O95819)	-0.016
MELK (UniProt Q14680)	0.074
MAN2B2 (UniProt Q9Y2E5)	0.105
MFSD11 (UniProt O43934)	0.005
LENG8 (UniProt Q96PV6)	-0.021
LRFN1 (UniProt Q9P244)	-0.006
MCOLN3 (UniProt Q8TDD5)	-0.001
IP6K1 (UniProt Q92551)	-0.06
MED25 isoform 3 (UniProt Q71SY5)	-0.042
KXD1 (UniProt Q9BQD3)	-0.01
MED17 (UniProt Q9NVC6)	0.009
ILRUN (UniProt Q9H6K1)	0.116
